# Jurkat NFkB inh – lowers PMA/ionomycin-induced NF-kB signal in Jurkat cells; PMA/ionomycin-induced NF-kB luciferase reporter, luminescence; inhibition, % at 4 µM; AID 435003; actives 0.53% (n = 330,000); in the data active = inhibition above about 50%
# esBAF inh – inhibitors of esBAF chromatin remodeling in mouse ES cells | Bmi1-luciferase knock-in reporter, 24 h; 100% = twice the neutral-well signal | reporter increase, % at 12.5 µM | actives 2% (n = 350,000) | AID 602393; in the data active = activation above about 40%;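 note: a rise in the Bmi1 reporter signal indicates esBAF inhibition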
# Gli-Sufu antag – antagonists of Gli-Sufu signaling. AID 588413. actives 0.74% (n = 340,000). Sufu-KO-LIGHT fibroblasts, Gli luciferase reporter luminescence. inhibition, % at 5 µM;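 active = inhibition above about 55%, limit read from the data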
# 697 NFkB inh – lowers PMA/ionomycin-induced NF-kB signal in 697 B cells; 697 B-cell NF-kB luciferase reporter, 16 h; inhibition, % at 4 µM; actives 0.33% (n = 330,000); AID 435022; in the data active = inhibition above about 35%
# SMARCA2 activ – increases SMARCA2 function in MMTV reporter cells | MG213 cells, MMTV-luciferase reporter, dexamethasone, overnight | activation, % at 9.1 µM | actives 1% (n = 370,000); in the data active = activation above about 7.8%
# Numbers stand for hits; - = inactive; . = no result shown; ! = a repeat was not active. Shown are actives, neighbours in structure and some others; about 3.3% of the full set was active somewhere.
SMILES,Jurkat NFkB inh,esBAF inh,Gli-Sufu antag,697 NFkB inh,SMARCA2 activ
O=C(C[C@@H]1C=C[C@H](NC(=O)Nc2ccccc2)[C@H](CO)O1)NCc1cccc(F)c1,.,-,.,.,.
Fc1ccc(-n2nnc(-c3ccnc4ccccc34)n2)cc1,-,61,-,-,-
Cc1ccc(C(=O)Nc2cccc(O)c2)cc1S(=O)(=O)N1CCCCCC1,-,57.3,-,-,-
CCS(=O)(=O)N1Cc2ccccc2CC1C(=O)Nc1cccc(OC)c1 (stereo not drawn),-,53,-,-,-
Cn1cnc(CCNC(=O)C[C@H]2CC[C@@H]3[C@H](COC[C@@H](O)CN3C(=O)C3CCCC3)O2)c1,.,-,.,.,.
O=C(COc1ccc(Cl)cc1[N+](=O)[O-])NC1CCCCC1,-,101.3,-,-,-
C/C=C/c1ccc2c(c1)O[C@@H](CN(C)C(=O)NC(C)C)[C@@H](C)CN([C@@H](C)CO)S2(=O)=O,.,-,.,.,.
O=C1CN(c2nc(-c3cccnc3)nc3sc4c(c23)CCCC4)CCN1,-,-,-,-,-
Cc1noc(C)c1NC(=O)N(C)C[C@H]1Oc2ccc(NS(=O)(=O)c3cccs3)cc2CC(=O)N([C@@H](C)CO)C[C@H]1C,.,-,.,.,.
N/C(=N\C(=S)Nc1ccc2c(c1)OCO2)c1ccccc1,.,64,.,.,-
Cn1c(SCC(=O)Nc2ccc(NC(=O)c3ccccc3)cc2)nnc1-c1ccncc1,-,-,-,-,-
O=[N+]([O-])c1ccc(C=NNc2ccccc2)cc1,.,44,-,.,-
C[C@H](CO)N1C[C@H](C)[C@H](CN(C)S(=O)(=O)c2ccc(F)cc2)Oc2ncc(C#Cc3cccc(F)c3)cc2C1=O,.,-,.,.,.
O=C(Nc1ccccc1)N1CCCC2CCCCC21 (stereo not drawn),-,52,-,-,-
COCCNC(=O)c1cc(-c2ccc(Cl)c(Cl)c2)on1,-,52,-,-,-
Cc1ccc(C(=O)Nc2ccccc2C(=O)NC(C(=O)O)C(C)C)cc1 (stereo not drawn),-,31!,-,-,-
CC(=O)N1CCC(C(=O)Nc2ccc3c(c2)CCC3)CC1,-,.,-,-,-
Cc1ccc(C2NS(=O)(=O)N=C2N)cc1 (stereo not drawn),-,-,-,-,-
CNC[C@@H]1Oc2ccc(NC(=O)CCN3CCOCC3)cc2CC(=O)N([C@@H](C)CO)C[C@H]1C,.,-,.,.,.
CCNC(=O)[C@@H]1[C@@H](CO)[C@@H]2Cn3c(ccc(-c4ccc(F)cc4)c3=O)[C@H]1N2C(C)=O,.,-,.,.,.
c1ccc(CSc2nnc(-c3cccs3)o2)cc1,-,47,-,-,-
C/C(=N\NC(=O)c1cc(Br)ccc1O)c1ccccn1,-,-,66,-,-
COc1ccc(-c2cc(-c3nc4ccccn4c3NCc3ccccc3)ccc2OC)cc1,-,-,90,-,-
CCOc1ccccc1OCCn1nc2ccccc2n1,-,-,-,-,-
CSc1ccccc1NC(=O)CSCc1ccc(C)cc1,-,-,-,-,-
SMILES,Jurkat NFkB inh,esBAF inh,Gli-Sufu antag,697 NFkB inh,SMARCA2 activ
CCOC(=O)C1(Cc2cccc(OC)c2)CCN(C/C=C/c2ccccc2)CC1,-,-,-,-,-
CC(=O)Nc1ccc(NC(=O)c2cc(-c3ccc(F)cc3C)n[nH]2)cc1,.,61,.,.,-
COc1cccc(C(=O)NCc2ccc(-c3nc4ccccc4s3)cc2)c1,-,52,-,-,-
CO[C@@H]1CN(C)C(=O)c2cc(NC(=O)C3CCOCC3)ccc2OC[C@@H](C)N(Cc2cccnc2)C[C@H]1C,.,-,.,.,.
C[C@@H]1CCCCO[C@@H](CN(C)Cc2ccc3c(c2)OCO3)[C@@H](C)CN([C@H](C)CO)C(=O)c2cc(NC(=O)c3ccncc3)ccc2O1,.,-,.,.,.
CNC(=O)C[C@H]1CC[C@H]2[C@H](COc3ccc(NC(=O)C4CC4)cc3C(=O)N2C)O1,.,-,.,.,.
Cc1cccc(C(=O)CC(=O)c2cc(Cl)ccc2O)c1,-,64,-,-,.
c1ccc2cc(C3OCC4(CCCC4)CO3)ccc2c1,.,71,.,.,-
CCCC(=O)Nc1nc(-c2ccc(OC)cc2)cs1,-,68,-,-,-
COc1ccc(N=C2C(=Nc3ccc(OC)cc3)N(c3ccc(OC)cc3)C(=S)N2C(=O)c2ccc(OC)cc2)cc1,-,-,-,-,-
CN(CCC1CCCCO1)C(=O)CCc1nnc(C2CCCCC2)o1 (stereo not drawn),-,55,-,-,-
Cc1cccc(NC(=S)NC(=O)c2oc3ccccc3c2C)n1,-,49.2,-,-,-
CC(C)c1ccc(C(O)Cc2nc3ccccc3n2C)cc1 (stereo not drawn),-,.,-,-,-
Nc1ccc2c(c1)Cc1c(F)cccc1-2,.,57.2,-,.,.
CN(C)C(=O)C[C@H]1C[C@H]2c3cc(NC(=O)c4cccnc4)ccc3O[C@H]2[C@H](CO)O1,.,-,.,.,.
C[C@@H]1CN([C@H](C)CO)C(=O)c2c(c3ccccc3n2C)-c2ccccc2CO[C@@H]1CN(C)C(=O)Cc1ccccc1,.,-,.,.,.
CO[C@H]1CN(C)C(=O)c2cc(NC(=O)C3CC3)ccc2OC[C@@H](C)N(Cc2ccc(F)cc2)C[C@@H]1C,.,-,.,.,.
Cc1cccc(-c2nnc(SCc3ccccc3)o2)c1,-,63,-,-,-
CCCN1C[C@@H](C)[C@@H](OC)CN(C)C(=O)c2ccc(NC(=O)c3ccccc3F)cc2OC[C@@H]1C,.,-,.,.,.
Cc1ccc(S(=O)(=O)NCC[C@H]2CC[C@@H](NC(=O)c3cccc(F)c3)[C@H](CO)O2)cc1,.,-,.,.,.
C[C@H]1CN([C@@H](C)CO)C(=O)c2cc(C3=CCCC3)cnc2O[C@H]1CN(C)C(=O)CN(C)C,.,-,.,.,.
Cc1cnc(C(=O)N(c2ccccc2)C(c2ccccc2)c2nc3ccccc3[nH]2)cn1 (stereo not drawn),.,45,.,.,-
Cc1ccc(NS(=O)(=O)c2ccc(-c3cnc(C4CC4)o3)cc2)cc1,-,-,-,-,-
CCOC(=O)C1CCCN(C(=O)c2ccc3oc(Cc4ccccc4)nc3c2)C1 (stereo not drawn),-,70,-,-,-
Cc1cccc(NC(=O)Nc2cccc(C#N)c2)n1,-,50,-,-,-
SMILES,Jurkat NFkB inh,esBAF inh,Gli-Sufu antag,697 NFkB inh,SMARCA2 activ
CCn1c(C(=O)OC)cc2c1ccn2-c1ccc(F)cc1,-,71.3,-,-,-
COc1ccc2cc(C(C)C(=O)OC(C)C)ccc2c1 (stereo not drawn),-,-,-,-,-
CC(=O)N[C@@H](Cc1c[nH]c2ccccc12)C(=O)OCC(=O)Nc1ccc2c(c1)OCO2,.,.,-,.,-
CCCC(=O)Nc1ccc2c(c1)C(=O)N(C)C[C@@H](OC)[C@H](C)CN(CC1CCOCC1)[C@H](C)CO2,.,-,.,.,.
COc1ccc(NC(=O)Nc2ccc3c(c2)C(=O)N([C@@H](C)CO)C[C@H](C)[C@@H](CN(C)S(=O)(=O)c2ccc(OC)cc2)OCCCC[C@H](C)O3)cc1,.,-,.,.,.
CCCC(=O)Nc1ccc2c(c1)OC[C@@H](C)N(C(=O)CN(C)C)C[C@@H](C)[C@@H](OC)CN(C)C2=O,.,-,.,.,.
O=C(NC(C(=O)N/N=C/c1ccncc1)c1n[nH]c(=O)c2ccccc12)c1ccccc1 (stereo not drawn),-,-,-,-,-
O=C1/C(=C/c2ccc(N3CCCC3)cc2)NC(=S)N1C1CC1,-,48,-,-,-
Clc1ccccc1Cn1nnc(-c2cccs2)n1,-,56,-,-,-
Clc1ccccc1-c1nnc(-c2cccs2)o1,-,46,-,-,-
